According to PubChem BioAssay (NCATS):
Several values for one entry are separate records, joined by “and”; a condition that tells them apart may be missing. Equal values may be shown once. Records with an inconclusive call do not appear. A call without a number means that no potency is given here. Activity calls are given as the source filed them. Calls come from the whole dose curve; as a rule, active = well fitted cell-killing curve with a large enough effect; inconclusive = small, poorly fitted or top-dose-only effect; inactive = no such curve, though single readings can be large or run the other way. Non-standard residues stand in square brackets, D forms with d. Residues, ends and D or L forms follow the SMILES beside them. Peptide text beside a SMILES is read from it. *: point of attachment. Sta = CC(C)C[C@H](N)[C@@H](O)CC(=O)O; Isovaleryl = CC(C)CC(=O)*

Experiment: qHTS of pediatric cancer cell lines to identify multiple opportunities for drug repurposing: Primary screen for SJ-GBM2 cells (AID 1347091)
Conditions: SJ-GBM2 viability, CellTiter-Glo luminescence, 48 h; series mostly up to 46 µM; activity change, negative = cytotoxic: at the top concentration
In short: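 Eight- or eleven-point concentration series, 48 h treatment at 37 degrees C in growth media; readout CellTiter-Glo luminescence. Potency and efficacy were taken from the concentration-response curves.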
Potency is the fitted concentration of half-maximal effect.

Structure (SMILES)	Potency	activity change, negative = cytotoxic
Cc1nc(-c2ccc(OCC(C)C)c(C#N)c2)sc1C(=O)O	inactive	–
O=C(CS(=O)Cc1ccco1)NCC=CCOc1cc(CN2CCCCC2)ccn1 (centres undefined)	–	22.8% (inactive)
Cc1c(C(=O)NN2CCCCC2)nn(-c2ccc(Cl)cc2Cl)c1-c1ccc(Cl)cc1	13.2 µM (active)	–
Cc1cc2c(s1)Nc1ccccc1N=C2N1CCN(C)CC1	inactive	–
CCCCc1ccc2nc(NC(=O)OC)[nH]c2c1	1 nM (active) and 106 nM (active)	–
CC(C)c1ccc2oc3nc(N)c(C(=O)O)cc3c(=O)c2c1	inactive	–
COCCCOc1ccnc(CS(=O)c2nc3ccccc3[nH]2)c1C (centres undefined)	inactive	–
N=C(N=C(N)N)N1CCOCC1	inactive	–
Nc1cccc2c1CN(C1CCC(=O)NC1=O)C2=O (centres undefined)	inactive	–
CN(C)[C@@H](CCOc1cccc2ccccc12)c1ccccc1	–	1.04% (inactive)
CN(C)c1ccc2nc3ccc(=[N+](C)C)cc-3sc2c1	3.32 µM (active) and 2.66 µM (active)	–
Clc1ccc(C(Cn2ccnc2)OCc2c(Cl)cccc2Cl)c(Cl)c1 (centres undefined)	–	-6.1% (inactive)
C[Se]CCC(N)C(=O)O (centres undefined)	–	7.82% [at 92.7 µM] (inactive)
Nc1ccc(S(N)(=O)=O)cc1	inactive	–
CC1=C(C)C(=O)C(C(CCCCCC(=O)O)c2ccccc2)=C(C)C1=O (centres undefined)	inactive	–
O=C(NCCO[N+](=O)[O-])c1cccnc1	inactive	–
CCC1=C(C)CN(C(=O)NCCc2ccc(S(=O)(=O)NC(=O)NC3CCC(C)CC3)cc2)C1=O (centres undefined)	inactive	–
COc1cc2c(N3CCN(C(=O)Nc4ccc(OC(C)C)cc4)CC3)ncnc2cc1OCCCN1CCCCC1	inactive	–
COC(=O)C1=C(C)NC(C)=C(C(=O)OCCCN2CCC(c3ccccc3)(c3ccccc3)CC2)C1c1cccc([N+](=O)[O-])c1 (centres undefined)	–	16.2% (inactive)
CN(C)c1ccc(O)c2c1C[C@H]1C[C@H]3[C@H](N(C)C)C(=O)C(C(N)=O)=C(O)[C@@]3(O)C(=O)C1=C2O	inactive	–

Structure (SMILES)	Potency	activity change, negative = cytotoxic
Cc1ccc(C)c(OCCCC(C)(C)C(=O)O)c1	–	7.92% (inactive)
Cc1cc(=O)c2c(O)c3c(O)cc(=O)c4c3c3c(cc(O)c1c23)C(C)(C)C=4O	0.332 µM (active)	–
CC(C)CC(=O)N[C@H](C(=O)N[C@H](C(=O)N[C@@H](CC(C)C)[C@@H](O)CC(=O)N[C@@H](C)C(=O)N[C@@H](CC(C)C)[C@@H](O)CC(=O)O)C(C)C)C(C)C (Isovaleryl-VV[Sta]A[Sta]-OH)	–	13.5% (inactive)
N=C(N)c1ccc2cc(OC(=O)c3ccc(N=C(N)N)cc3)ccc2c1	inactive	–
Cc1ccc(S(=O)(=O)NC(=O)NN2CC3CCCC3C2)cc1 (centres undefined)	–	9.39% (inactive)
Cn1c(NCCN(CCO)CCCc2ccc([N+](=O)[O-])cc2)cc(=O)n(C)c1=O	–	9.21% (inactive)
Nc1cc(C(Cl)=C(Cl)Cl)c(S(N)(=O)=O)cc1S(N)(=O)=O	inactive	–
NC(=O)Cc1cccc(C(=O)c2ccccc2)c1N	inactive	–
O=C(O)CCNC(=O)c1ccc(N=Nc2ccc(O)c(C(=O)O)c2)cc1	inactive	–
COC(=O)[C@H](Cc1ccccc1)NC(=O)[C@@H](N)CC(=O)O (H-Asp-Phe-OMe)	inactive	–
C[C@H](Cn1cnc2c(N)ncnc21)OCP(=O)(O)O	–	24.6% (inactive)
Nc1ncn([C@H]2C[C@H](O)[C@@H](CO)O2)c(=O)n1	inactive	–
O=C(NC(Cc1cc(=O)[nH]c2ccccc12)C(=O)O)c1ccc(Cl)cc1 (centres undefined)	inactive	–
COc1c2occc2cc2ccc(=O)oc12	inactive	–
CN(c1nccc(=O)[nH]1)C1CCN(c2nc3ccccc3n2Cc2ccc(F)cc2)CC1	–	-0.02% (inactive)
CCCc1cc(=O)[nH]c(=S)[nH]1	inactive	–
CN1CCC(=C2c3ccccc3CCc3sccc32)CC1	–	-23% (inactive)
CNC[C@@H](O)[C@@H](O)[C@H](O)[C@H](O)CO	–	14.3% (inactive)
COC(=O)N[C@H](C(=O)N[C@@H](Cc1ccccc1)[C@@H](O)CN(Cc1ccc(-c2ccccn2)cc1)NC(=O)[C@@H](NC(=O)OC)C(C)(C)C)C(C)(C)C	inactive	–
